# Data reported in PubChem BioAssay (NCI).
# Compounds without any hit were thinned out: in the full panel of roughly 83,000, 20% have a hit.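 Method: cells in 96-well plates; compound added at one concentration; 48 h incubation; percent growth measured; values under 10 scored active.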 Activity calls are given as the source filed them.
# Tested on: HL-60(TB) leukemia
# Assay: NCI-60 one-dose screen, 48 h (100 = growth as untreated, 0 = no growth, -100 = all killed)
# Conditions: 10 µM unless noted
row,Compound,growth
1,CCN(CC)CCCNC(=O)c1c2c(n3ccccc13)C(=O)c1ncccc1C2=O,-33.8% (active)
2,Cc1ccc(C)n1/C=C/n1c(C)ccc1C,128% (inactive)
3,NC(=S)Nc1cccc(O)c1,98.6% (inactive)
4,CCc1ccc(OC(=O)CCl)cc1,102% (inactive)
5,COc1ccc(S(=O)(=O)n2cc(C(=O)C(=O)Nc3ccncc3)c3ccccc32)cc1F,-46.4% (active)
6,Cc1cc(O)c(C(C)C)cc1Cl,101% (inactive)
7,CN=C(N)N/N=C(\c1ccccc1)c1ccc(Br)cc1,-52.5% (active)
8,CCn1cc(CNc2ccc(C(=O)Nc3ccc4ccccc4c3)cc2)c(C)n1,79.8% (inactive)
9,COC(=O)c1ccc2c(C(=Nc3ccc(N(C)C(=O)CN4CCN(C)CC4)cc3)c3ccccc3)c(O)[nH]c2c1,70.8% (inactive)
10,Cc1nc2sccn2c1-c1csc(Nc2cccc(Cl)c2C)n1,36.4% (inactive)
11,O=C1Nc2ccc(Br)cc2C12CC(c1ccccc1)=NN2 (stereo unspecified),-4.96% (active)
12,CCOC(=O)C1=NN(c2ccc(Cl)cc2)C2C3N(c4ccc(Cl)cc4)N=C(C(=O)OCC)N3c3ccccc3N12 (stereo unspecified),-67.8% (active)
13,Cc1nc(-c2ccccc2)cc2c(O)c(C(=O)N/N=C/c3ccc(N(C)C)cc3)[nH]c(=O)c12,116% (inactive)
14,Cc1cc(C)c(O)c(CNCCCNCc2cc(C)cc(C)c2O)c1,48.6% (inactive)
15,COc1ccccc1N1CCCSC1=Nc1ccccc1,50.1% (inactive)
16,COc1ccc(/C(=N/O)c2cc(OC)c(OC)c(OC)c2)c(OC)c1N,-24.6% (active)
